Assay [1] in a line: HEK-293 Cancer Cell Toxicity qHTS against the NCATS CANVASS Library (AID 1347355). Note: potency is the fitted concentration of half-maximal effect; nearly all actives have a fitted effect of over 65% in size. Particulars: HEK-293 viability, CellTiter-Glo luminescence, 72 h. An outline of the steps:
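1000 cells/well, 4 h pre-incubation 37 °C/5% CO2; 11-pnt titration; 72 h; CellTiter-Glo 15 min RT, luminescence.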
A general note: Quantitative high-throughput screening tests each substance at several concentrations.

Assay [2] has as its target Luciferin 4-monooxygenase (Photinus pyralis) (UniProt P08659). Description: Firefly luciferase counterscreen qHTS: Assay Interference Panel against the NCATS CANVASS Library (AID 1347363). As to conditions: purified firefly luciferase, luminescence inhibition, 5 min; series mostly up to 57.5 µM. The method in brief: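 Purified P. pyralis luciferase (0.04 ug/mL, 4x reagent) added to Tris-acetate buffer with 0.013 mM D-luciferin, 0.013 mM ATP and 13.3 mM Mg-acetate; compounds preincubated 15 min, then luminescence read after 5 min, RT.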
Background: Counterscreens check selectivity or assay interference.

Assay [3] is described as follows: KB-8-5-11 Cancer Cell Toxicity qHTS against the NCATS CANVASS Library (AID 1347364). Note: potency is the fitted concentration of half-maximal effect; nearly all actives have a fitted effect of over 75% in size. As to conditions: KB-8-5-11 MDR cells viability, CellTiter-Glo, 72 h. An outline of the steps: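 CellTiter-Glo luminescence after 72 h exposure; 500 KB-8-5-11 cells/well, DMEM/10% FBS, 37C, 5% CO2; compounds in 11-pt qHTS. Follow-up confirmation included medium with 1uM tariquidar.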

Assay [4] is described as follows: KB-3-1 Cancer Cell Toxicity qHTS against the NCATS CANVASS Library (AID 1347366). Note: potency is the fitted concentration of half-maximal effect; nearly all actives have a fitted effect of over 75% in size. Particulars: KB-3-1 viability, CellTiter-Glo luminescence, 72 h. An outline of the steps: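 Luminescence from CellTiter-Glo (10 min, room temperature) measured KB-3-1 viability after 72 hr compound exposure at 37C. Cells were seeded at 500/well and tested in an 11-point series.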
Assay [5] in a line: qHTS for ATAD5 Agonist screened against the NCATS CANVASS Library (AID 1347367).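 Note: luciferase reporter driven by ATAD5 which rises upon DNA damage.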 Particulars: HEK293T ATAD5-luciferase reporter, luminescence, 16 h; series mostly up to 46.1 µM. An outline of the steps:
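HEK293T-ATAD5 luc reporter; 2000 cells/well; 5hr settle; cpd 11-pt qHTS; 16hr 37C 5% CO2 dark; viability by CellTiter-Fluor (AFC fluorescence); then luciferase luminescence, 30min RT.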

A short description of assay [6]: qHTS for ATAD5 Antagonist screened against the NCATS CANVASS Library (AID 1347370). Note: potency is the fitted concentration of half-maximal effect; nearly all actives have a fitted effect of over 65% in size. Particulars: HEK293T-ATAD5-luc, 5-FUrd stimulated, luminescence, 16 h. The method in brief: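 HEK293T-ATAD5 luc reporter, 2000 cells/well; 5hr attach; cpd + 10 uM 5-FUrd; 16hr 37C, 5% CO2. Readouts: CellTiter-Fluor fluorescence (1hr), then Amplite luciferase luminescence (30min RT).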

The target in assay [7] is Nuclear receptor subfamily 1 group I member 3 (Homo sapiens) (UniProt Q14994). Description: qHTS for Constitutive Androstane Receptor (CAR) Agonist screened against the NCATS CANVASS Library (AID 1347373).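 Note: every well also contained 1.5 µM PK11195 alongside the test compound.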 As to conditions: HepG2-hCAR-CYP2B6 luciferase reporter, ONE-Glo luminescence; series mostly up to 46.1 µM. An outline of the steps: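 Luciferase read-out (ONE-Glo, 30 min RT) of CYP2B6-2.2kb promoter activity in double-stable HepG2-hCAR cells after 24hr compound exposure with 1.5uM PK11195 present; viability measured first by CellTiter-Fluor.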

Assay [8] can be described thus: 10-beta competent E. coli microbial cell viability qHTS against the NCATS CANVASS Library (AID 1347376). Particulars: E. coli 10-beta viability, BacTiter-Glo ATP luminescence, overnight; series mostly up to 46.1 µM. An outline of the steps: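 Luminescence from BacTiter-Glo ATP detection served as the viability read-out; bacteria (0.2 OD) had been incubated overnight at 37C with pin-transferred compounds at 11 concentrations.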

Assay [9] is described as follows: qHTS for Antimalaria activity screened against the NCATS CANVASS Library (AID 1347380). Note: potency is the fitted concentration of half-maximal effect; nearly all actives have a fitted effect of over 40% in size. Particulars: P. falciparum Dd2 growth, SYBR Green fluorescence, 72 h. The method in brief:
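SYBR Green fluorescence (ex 485, em 535 nm) read after saponin/Triton lysis and 18 h further incubation; Dd2 asexual blood-stage parasites, 72 h compound exposure, 11-pt concentration series, 2.5% hematocrit, 0.3% parasitemia.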

The nature of assay [10]: Inflammasome Signaling qHTS Counterscreen: IL-1-beta AlphaLISA counterscreen against the NCATS CANVASS Library (AID 1347381).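 Note: cell-free check with purified IL-1β in medium and no THP-1 cells.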 Particulars: Purified IL-1beta AlphaLISA signal interference counterscreen; series mostly up to 57.5 µM. An outline of the steps: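 Here, no cellular stimulation occurs; compounds in an 11-point series meet 4 pg purified IL-1-beta directly. Bead-based AlphaLISA detection follows (1 h acceptor/antibody, then 30 min donor, dark, room temperature), with excitation at 680 nm.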

Assay [11] is described as follows: qHTS for Activators of p53 Stress Response Pathway screened against the NCATS CANVASS Library (AID 1347388). Note: potency is the fitted concentration of half-maximal effect. Particulars: p53RE-bla HCT-116, beta-lactamase reporter, 16 h. An outline of the steps:
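p53RE-bla HCT-116 cells (4000/well) were pre-incubated for 5 h, then treated with compound (11 points) for 16 h at 37C. After 2 h with CCF4, the 460/530 nm ratio gave reporter activation; CellTiter-Glo measured viability.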

The nature of assay [12]: qHTS assay for small molecule disruptors of mitochondrial membrane potential screened against the NCATS CANVASS Library (AID 1347389). Note: potency is the fitted concentration of half-maximal effect; nearly all actives have a fitted effect of over 60% in size. Particulars: HepG2 mitochondrial membrane potential, m-MPI red/green ratio, 1.5 h. An outline of the steps: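 Red/green fluorescence ratio read-out: J-aggregates ex 540/em 590 nm, monomers ex 490/em 535 nm. HepG2, 1 hr compound treatment, then 30 min Mito-MPS dye at 37C. 11-pt qHTS concentration series.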

Assay [13] can be described thus: qHTS for activators of Nrf2/ARE signaling pathway screened against the NCATS CANVASS Library (AID 1347391). Note: nearly all actives have a fitted effect of over 60% in size. As to conditions: ARE-bla HepG2, beta-lactamase reporter, 16 h; series mostly up to 46.1 µM. The method in brief: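 HepG2 ARE-bla; cpd 11-pt qHTS, 16 h 37C/5% CO2; CCF4 substrate 2 h RT; read ex 405 / em 460 + 530 nm. Viability by CellTiter-Glo luminescence, 30 min RT.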

Assay [14] can be described thus: Vero-766 cells viability qHTS against the NCATS CANVASS Library: Counterscreen for Zika virus inhibition assay (AID 1347394). Note: potency is the fitted concentration of half-maximal effect; nearly all actives have a fitted effect of over 60% in size. As to conditions: Vero 766 viability, CellTiter-Glo luminescence, 72 h. The method in brief: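 Vero 766, no virus; 1000 cells/well; o/n attach; cpd 11-pt; 72 h, 37C, 5% CO2; CTG luminescence; cell-free media wells = 100% inhibition.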
A short description of assay [15]: Redox Reaction Profiling qHTS: Assay Interference Panel against the NCATS CANVASS Library (AID 1347401). Particulars: resazurin-DTT redox cycling, fluorescence, 15 min; series mostly up to 57.1 µM. An outline of the steps:
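Fluorescence read-out (525 nm excitation, 598 nm emission) at time zero and after 15 min in the dark tracked resorufin formation. Mix: 5 uM resazurin, 200 uM DTT, HEPES pH 7.3 buffer with NaCl.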

Assay [16] can be described thus: qHTS to identify inhibitors of the type 1 interferon - major histocompatibility complex class I in skeletal muscle: primary screen against the NCATS LOPAC collection (AID 1347405).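 Note: human myoblasts with HiBiT tag on endogenous HLA-B stimulated by IFN-beta; lytic HiBiT luminescence reporting HLA-B protein level.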 Note: potency is the fitted concentration of half-maximal effect. Particulars: iHSKM muscle cells, IFN-b-induced MHC-I HiBiT luminescence, 24 h; series mostly up to 45.9 µM. The method in brief:
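HLA-B HiBiT myoblasts, IFN-b 4 ng/ml, dexamethasone-free medium; compounds 7-pt 1:4.3 titration, top 46 uM final; 24 h at 37 C; Nano-Glo HiBiT lytic reagent, 10 min RT, luminescence.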

Assay [17] is described as follows: qHTS for inhibitors of adenylyl cyclases using a fission yeast platform: a pilot screen against the NCATS LOPAC library (AID 1347410). As to conditions: S. pombe CHP2027, fbp1-GFP fluorescence, 18 h, yeast expressing mammalian AC9 and human GNAS; series mostly up to 57.5 µM. An outline of the steps: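 Fission yeast qHTS: CHP2027 cells (AC9-GNAS-PDE4D2, fbp1-GFP), 5x10^6 cells/mL working density, EMM + His/Lys/Ura; LOPAC at up to 57 µM final; 18 h dark, 30C; GFP by laser cytometry. DPI positive control, DMSO vehicle.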

The target in assay [18] is Protein phosphatase 1D (Homo sapiens) (UniProt O15297). The experiment in a line: RapidFire Mass Spectrometry qHTS Assay for Modulators of WT P53-Induced Phosphatase 1 (WIP1) (AID 1347424). Note: potency is the fitted concentration of half-maximal effect. As to conditions: WIP1 dephosphorylation of phosphopeptide, RapidFire MS; series mostly up to 63 µM. The method in brief: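 RapidFire MS readout of dephosphorylated VEPPL-S-QETFS product, with 1 uM isotope-labelled peptide standard. Reaction: 10 nM WIP1, 2 uM phosphopeptide substrate, 5 min, room temperature, after 1 h compound preincubation; stopped with 0.5% formic acid.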

Assay [19] can be described thus: qHTS to identify inhibitors of the type 1 interferon - major histocompatibility complex class I in skeletal muscle: primary screen against the NCATS Pharmaceutical Collection (AID 1347407).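 Note: luminescence of HiBiT knocked into endogenous HLA-B as interferon-induced MHC class I level.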 Particulars: human skeletal muscle cells, IFN-b-induced MHC-I HiBiT luminescence, 24 h; series mostly up to 45.9 µM. An outline of the steps:
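Luminescence from HiBiT-tagged endogenous HLA-B*08:01 served as the read-out of IFN-beta-induced MHC class I in CRISPR-engineered C25cl48 myoblasts. Cells received 4 ng/ml IFN-beta plus compound (high final 46 uM, […]) for 24 h.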

Structures are written as SMILES. Records with an inconclusive call do not appear. Calls of active or inactive are those of the source. Calls come from the whole dose curve; as a rule, active = well fitted curve in the direction sought with a large enough effect; inconclusive = small, poorly fitted or top-dose-only effect, or another doubt; inactive = no such curve, though single readings can be large; an effect the other way counts as inactive or inconclusive.

Sequence of Protein phosphatase 1D (Homo sapiens) (O15297 whole entry, looked up): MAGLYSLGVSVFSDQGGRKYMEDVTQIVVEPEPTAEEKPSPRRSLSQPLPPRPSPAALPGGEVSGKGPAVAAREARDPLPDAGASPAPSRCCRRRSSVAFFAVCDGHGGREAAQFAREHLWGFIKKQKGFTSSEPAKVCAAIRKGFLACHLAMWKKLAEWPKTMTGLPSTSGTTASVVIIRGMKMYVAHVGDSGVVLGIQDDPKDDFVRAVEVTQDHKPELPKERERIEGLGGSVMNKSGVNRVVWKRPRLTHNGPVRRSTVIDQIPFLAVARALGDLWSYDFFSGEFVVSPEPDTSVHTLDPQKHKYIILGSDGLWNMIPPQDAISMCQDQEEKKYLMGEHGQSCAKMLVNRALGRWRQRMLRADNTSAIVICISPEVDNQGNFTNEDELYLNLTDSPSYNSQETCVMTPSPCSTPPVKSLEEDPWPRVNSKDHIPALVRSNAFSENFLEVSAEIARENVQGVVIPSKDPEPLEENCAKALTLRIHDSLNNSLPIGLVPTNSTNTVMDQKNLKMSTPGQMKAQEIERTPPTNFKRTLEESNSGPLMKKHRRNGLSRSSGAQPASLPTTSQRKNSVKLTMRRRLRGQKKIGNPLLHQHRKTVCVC
Sequence of Nuclear receptor subfamily 1 group I member 3 (Homo sapiens) (Q14994 whole entry, looked up): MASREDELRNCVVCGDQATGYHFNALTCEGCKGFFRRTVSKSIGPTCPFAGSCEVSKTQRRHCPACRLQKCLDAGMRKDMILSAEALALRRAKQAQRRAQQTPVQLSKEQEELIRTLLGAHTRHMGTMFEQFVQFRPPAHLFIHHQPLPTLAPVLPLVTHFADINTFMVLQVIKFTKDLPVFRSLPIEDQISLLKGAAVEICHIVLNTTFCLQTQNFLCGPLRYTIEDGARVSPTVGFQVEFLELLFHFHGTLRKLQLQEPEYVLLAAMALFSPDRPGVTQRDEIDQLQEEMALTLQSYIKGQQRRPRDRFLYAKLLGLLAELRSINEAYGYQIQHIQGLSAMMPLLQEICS
Sequence of Luciferin 4-monooxygenase (Photinus pyralis) (P08659 whole entry, looked up): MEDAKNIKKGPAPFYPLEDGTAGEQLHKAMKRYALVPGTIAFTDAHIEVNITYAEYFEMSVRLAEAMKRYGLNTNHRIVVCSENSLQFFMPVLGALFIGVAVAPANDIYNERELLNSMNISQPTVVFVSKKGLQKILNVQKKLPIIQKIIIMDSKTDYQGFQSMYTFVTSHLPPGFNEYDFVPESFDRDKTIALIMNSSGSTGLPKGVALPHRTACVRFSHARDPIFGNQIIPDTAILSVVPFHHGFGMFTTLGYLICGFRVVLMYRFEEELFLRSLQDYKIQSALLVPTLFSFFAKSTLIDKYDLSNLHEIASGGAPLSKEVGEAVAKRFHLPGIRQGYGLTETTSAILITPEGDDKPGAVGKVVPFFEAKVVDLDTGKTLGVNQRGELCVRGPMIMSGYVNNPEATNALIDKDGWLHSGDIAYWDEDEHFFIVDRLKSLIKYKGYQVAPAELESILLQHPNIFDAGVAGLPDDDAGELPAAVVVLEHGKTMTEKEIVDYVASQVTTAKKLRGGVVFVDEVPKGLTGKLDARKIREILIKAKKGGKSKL

Consider `CC(C)CC(=O)c1c(O)cc2c(c1O)C(CC(C)C)C1=C(O2)C(C)(C)C(=O)C(C)(C)C1=O` (configuration not stated), for which the Potency is 20.9 µM (active) in assay [1]; 16.6 µM (active) in assay [3]; 26.4 µM (active) in assay [4]; 20.9 µM (active) in assay [6]; 0.594 µM (active) in [9]; 20.9 µM (active) in [11]. The figures for the Potency in [12] and in [14] were 3.31 µM (active) and 6.6 µM (active), respectively. The compound was called inactive in assay [2], in assay [5], in assay [7], in assay [8], in assay [10] and in [13]. Moreover, the outcome in assay [15] was inactive.

In the case of `NCCCC(=O)O`, the Potency entry in assay [16] was “inactive”. In addition, the compound was classed as inactive in assay [17].

Regarding `CN[C@H]1CC[C@@H](c2ccc(Cl)c(Cl)c2)c2ccccc21`, the Potency in assay [16] was 28.2 µM (active). For the same compound, the call in assay [17] was inactive. The Potency entry in [18] is “inactive”.

Regarding `Oc1cccc(-c2c3nc(c(-c4cccc(O)c4)c4ccc([nH]4)c(-c4cccc(O)c4)c4nc(c(-c5cccc(O)c5)c5ccc2[nH]5)CC4)C=C3)c1`, the result in assay [19] was inactive. The Potency in assay [18] was 1.58 µM (active).

The values above are taken from PubChem BioAssay (NCATS).
